D2 ag-1: Beta-Arrestin HTS for Positive Allosteric Modulators of the Human D2 Dopamine Receptor: Agonists; D(2) dopamine receptor (Homo sapiens), P14416; DiscoveRx PathHunter D2 beta-arrestin, luminescence, 90 min; 100% = 57 uM dopamine signal; activation, % (concentration not given with the values); hit rate 0.084% among 360,000; in the data active means activation above about 40%; inconclusive means between about 15% and that limit
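DiscoveRx PathHunter D2 beta-arrestin cells (2,100/well) attached overnight, then compound-stimulated 90 min at 37 C in HBSS/10 mM HEPES/0.1% Tween-20 buffer; beta-galactosidase complementation read by luminescence after 1 h at ambient temperature. Dopamine 57 uM final (EC100) as control.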
D2 ag-2: HTS Assay for Allosteric Agonists of the Human D2 Dopamine Receptor: Primary Screen for Agonists. D(2) dopamine receptor (Homo sapiens), P14416. HEK293 T-REx D2 cells, calcium flux agonist mode. activation, % at 2 µM. hit rate 0.53% among 340,000;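 active means activation over 3 SD above normal in the single-dose calcium agonist read, cut at about 30% in these data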; further: 0% is about no effect
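Tetracycline-induced HEK293 T-REx cells with force-coupled D2 receptor, plated overnight at 30 C, loaded with no-wash calcium dye. After a 10 s baseline, compound was pin-added and calcium flux read kinetically for 180 s; calcium rises flagged agonists.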
D2 antag: HTS Assay for Allosteric Antagonists of the Human D2 Dopamine Receptor: Primary Screen for Antagonists. D(2) dopamine receptor (Homo sapiens), P14416. HEK293 TREx D2 cells, calcium flux, dopamine EC80. inhibition, % at 10 µM. hit rate 2% among 340,000. AID 485344, 2010; in the data active means inhibition above about 30%; inactive means below that, where a call was filed; further: 0% is about no effect
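Dopamine at EC80 is the agonist stimulus; test compounds precede it by 180 s. Calcium flux read kinetically in a force-coupled, inducible HEK293 T-REx D2 cell line.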
D2 PAM-1: HTS Assay for Positive Allosteric Modulators of the Human D2 Dopamine Receptor: Primary Screen for Potentiators | D(2) dopamine receptor (Homo sapiens), P14416 | HEK293 T-REx D2, calcium flux, EC20 dopamine potentiation | potentiation, % at 10 µM | hit rate 0.34% among 340,000 | AID 485347, 2010;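 active means potentiation over 3 SD above the plate norm, cut at about 30% in these data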; further: 0% is about no effect
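Primary screen. Calcium kinetics in induced HEK293 T-REx D2 cells: compound pre-addition 180 s, EC20 dopamine, 180 s more.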
D2 PAM-2: Beta-Arrestin HTS for Positive Allosteric Modulators of the Human D2 Dopamine Receptor: Potentiators; hit rate 0.23% among 360,000; D(2) dopamine receptor (Homo sapiens), P14416; DiscoveRx D2 beta-arrestin cells, luminescence, 90 min; 100% = 57 uM dopamine signal; potentiation, % (no concentration beside the values); in the data active means potentiation above about 50%; inconclusive means mostly about 30% to 49%
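PathHunter beta-arrestin assay in DiscoveRx D2 cells. Compounds were added with an EC20 of dopamine (50 nM final) for 90 min at 37 deg C. Luminescence was read 1 h after detection reagent, with 57 uM dopamine as the EC100 control.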
D3 arrestin ag: qHTS of D3 Dopamine Receptor Agonist: D3 Dopamine Receptor B-arrestin Agonist Confirmatory Assay; shares compounds with D2 ag-2; hit rate 4% among 2,300; AID 720506, 2013; Potency, µM (series often up to 76.9 µM), for inactives: at the top dose activation, actives largely listed as activators; DiscoveRx D3 beta-arrestin cells, luminescence, 90 min;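 further: potency means the concentration at half of the fitted maximal effect; 100% = dopamine control response; nearly all actives have a fitted effect of over 70% in size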
Target sequence (P35462 whole entry, looked up): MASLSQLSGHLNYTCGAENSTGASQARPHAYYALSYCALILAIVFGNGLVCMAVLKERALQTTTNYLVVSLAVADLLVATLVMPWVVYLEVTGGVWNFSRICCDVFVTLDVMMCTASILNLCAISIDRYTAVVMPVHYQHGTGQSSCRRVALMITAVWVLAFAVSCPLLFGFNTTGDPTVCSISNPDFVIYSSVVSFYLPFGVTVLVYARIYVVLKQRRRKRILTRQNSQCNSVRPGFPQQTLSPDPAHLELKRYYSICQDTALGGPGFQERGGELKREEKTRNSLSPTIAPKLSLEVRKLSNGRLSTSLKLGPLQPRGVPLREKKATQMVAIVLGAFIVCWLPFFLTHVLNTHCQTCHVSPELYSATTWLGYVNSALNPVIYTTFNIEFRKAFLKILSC
D2 ag-3: qHTS of D3 Dopamine Receptor Agonist: D2 Dopamine Receptor B-arrestin Agonist Counterscreen. Potency, µM (top dose mostly 76.9 µM), for inactives: at the top dose activation, actives largely listed as activators. shares compounds with D2 ag-2. AID 720507, 2013. hit rate 5.9% among 2,300. DiscoveRx PathHunter D2 beta-arrestin, luminescence, 90 min; response scale: percent relative to full dopamine signal; further: potency means the concentration at half of the fitted maximal effect; % of control where 0% means no effect; nearly all actives have a fitted effect of over 70% in size
* = called active by the depositor; ? = inconclusive; / = no result given. Compounds with a hit are over-represented: about 2.4% of the library has one in this group of screens. Unless noted, the call rests on the fitted dose curve; in most records, active means well fitted activation curve with a large enough effect; inconclusive means small, poorly fitted or top-dose-only effect; inactive means flat fitted curve, though single readings scatter.

SMILES | D2 ag-1 | D2 ag-2 | D2 antag | D2 PAM-1 | D2 PAM-2 | D3 arrestin ag | D2 ag-3
COc1cccc(OC)c1OCC(O)CN1CCN(c2ccccc2F)CC1 (configuration not stated) | ? | 78.1* | 85.7* | -21.8 | -9.5 | ? | ?
O=C1CCC(C(=O)N2CCN(c3ccccc3)CC2)CN1CC1CCCCC1 (configuration not stated) | 5.7 | 61.7* | 19.0 | -24.2 | -13.7 | 14.3% | ?
O=C1CC(c2ccco2)CC(O)=C1C=NCCN1CCNCC1 (configuration not stated) | -1.3 | 1.1 | -5.6 | -5.2 | -0.6 | / | /
CC(C(=O)Nc1ccc([N+](=O)[O-])cc1)N1CCN(C/C=C/c2ccccc2)CC1 (configuration not stated) | 3.1 | 67.0* | 52.7* | -29.6 | -30.4 | ? | ?
COc1cc(Cn2cnnn2)ccc1O | -2.3 | -0.3 | 20.1 | -4.4 | -14.4 | 2.2% | 0.2%
O=C(NC(=S)N1CCOCC1)C12CC3CCC(CC(C3)C1)C2 | -1.3 | 1.3 | 14.2 | 4.5 | 4.0 | / | /
O=C(Nc1ccccc1N1CCCCC1)c1ccc(-c2cccc(Cl)c2)o1 | -5.6 | 0.4 | -6.1 | 11.7 | -6.3 | / | /
CC1(CCl)N([O-])C2=C(CCCC2)[N+]1=O (configuration not stated) | -2.5 | / | / | / | 0.1 | / | /
CCCc1ccc(OCC(O)CN2CCN(c3ccccc3)CC2)cc1 (configuration not stated) | ? | 61.5* | 68.7* | -26.2 | -6.7 | -5.5% | ?
COc1cccc(CN2CCN(c3ncccn3)CC2)c1 | 55.1* | 93.0* | 95.0* | -29.1 | 26.3 | ? | 0.631µM*
CCOc1ccc(/C=N/NC(=O)c2ccc(O)cc2)cc1CN1CC2CC(C1)c1cccc(=O)n1C2 (configuration not stated) | 4.0 | / | / | -3.7 | -2.2 | -7.8% | -2.0%
O=C(CCn1cnnn1)NC1CCCN(Cc2ccccc2F)C1 (configuration not stated) | 3.5 | -1.6 | 7.4 | -0.3 | -9.5 | / | /
Oc1ccc(-c2csc(-c3cccnc3)n2)cc1O | 5.7 | 31.0* | 3.8 | -10.4 | 15.6 | 15.8µM* | 14.6%
COc1ccc(C(=O)C(CCCCC(CN(C)C)C(=O)c2ccc(OC)cc2)CN(C)C)cc1 (configuration not stated) | -1.3 | / | / | / | -34.5 | / | /
Cc1nc2nc(C)c(CCC(=O)NCCCN3CCN(c4cccc(Cl)c4)CC3)c(C)n2n1 | ? | 75.4* | 72.6* | -13.9 | -16.0 | 9.6% | ?
CCOC(=O)C1CCN(Cc2cnc(Oc3ccc(N)cc3)s2)CC1 | ? | 76.2* | 67.1* | -31.1 | 17.4 | 2.7% | ?
CC1=C(C(=O)N2CCOCC2)CC(CC(=O)NCCN2CCOCC2)C(=O)N1Cc1ccc(F)cc1 (configuration not stated) | -5.5 | / | / | / | 9.4 | / | /
Cc1ccc(C)c(N2CCN(c3nc4c(S(=O)(=O)c5ccccc5)nnn4c4ccc(Cl)cc34)CC2)c1 | / | 0.2 | / | / | / | / | /
CC1CCC(C(C)C)C(OC(=O)COC(=O)c2ccc(=O)[nH]c2)C1 (configuration not stated) | 0.6 | 1.7 | 6.2 | 15.7 | -7.0 | / | /
O=C(CSc1nnc(Cc2ccccc2)n1-c1ccc(Cl)cc1)N1CCOCC1 | -0.3 | 40.0* | -4.4 | 2.3 | -7.8 | 2.1% | -1.5%
C=C(C)CCOC(=O)C(CC(=O)O)NCc1ccco1 (configuration not stated) | -3.1 | 0.2 | -9.7 | -1.2 | -12.0 | / | /
COCCCNc1nc2c(c(=O)n(Cc3ccccc3)c(=O)n2C)n1C | / | 2.2 | / | / | / | / | /
O=S(=O)(Nc1ccc(-c2cn3ccccc3n2)cc1)c1ccccc1 | 5.3 | -0.5 | 40.0* | 5.4 | -0.6 | 15.6% | 14.8%
CCN(Cc1ccccc1)C(c1cccs1)c1nnnn1C1CCCCC1 (configuration not stated) | -4.4 | -0.1 | 8.4 | 1.9 | -30.4 | / | /
CCN(C(=O)COC(=O)c1ccc(O)cc1O)c1c(N)n(Cc2ccccc2)c(=O)[nH]c1=O | -3.1 | -1.0 | -6.1 | -1.3 | 1.0 | -3.0% | -4.5%
SMILES | D2 ag-1 | D2 ag-2 | D2 antag | D2 PAM-1 | D2 PAM-2 | D3 arrestin ag | D2 ag-3
O=C(NCCCN1CCCC1)c1ccc(CS(=O)(=O)c2ccc(Br)cc2)o1 | -0.4 | 0.1 | -2.8 | 12.6 | -9.1 | / | /
COc1ccc(CN2CCN(c3ncccn3)CC2)c(C)c1C | 47.1* | 87.6* | 93.4* | -29.5 | 5.2 | ? | 2.24µM*
CN(CCOc1ccccc1)Cc1ccccc1 | 12.4 | / | / | / | -10.2 | / | /
CC1CCN(CCCOc2ccc(OCc3ccccc3)cc2)CC1 | -9.2 | 2.2 | 7.5 | -17.7 | -36.5 | / | /
c1ccc(N2CCN(Cc3cn4ccccc4n3)CC2)cc1 | 2.0 | 69.5* | 36.6* | -18.4 | -16.3 | -9.3% | 7.2%
COc1ccc(CC(=O)N(C)Cc2ccc(OC(F)F)cc2)cc1S(=O)(=O)N1CCOCC1 | -1.1 | / | / | / | 3.3 | / | /
O=C(c1c(F)c(F)c(F)c(F)c1F)N1CCN(Cc2ccc3c(c2)OCO3)CC1 | -6.2 | / | / | / | -15.9 | / | /
O=C(O)CCCC(=O)Nc1cccc(C(F)(F)F)c1 | -1.4 | 0.1 | 11.8 | -2.6 | -2.2 | / | /
C/C(=N\NC(=O)CN1CCCCC1)c1ccccc1O | 9.5 | 65.2* | 84.6* | -30.1 | -19.4 | 10.0% | 13.2%
Cc1noc(C)c1S(=O)(=O)Nc1ccc2c(c1)C(=O)N([C@@H](C)CO)C[C@H](C)[C@@H](CN(C)Cc1ccc(C(F)(F)F)cc1)OCCCC[C@H](C)O2 | 1.4 | / | / | / | -0.9 | / | /
O=c1[nH]c(-c2ccco2)nc2sc3c(c12)CCCC3 | 0.5 | 52.1* | 8.9 | -21.3 | -6.8 | -4.8% | -4.6%
COc1ccc(CC(=O)NCCc2cnc[nH]2)cc1 | -4.7 | 0.3 | 4.0 | 6.8 | -11.2 | / | /
CCOc1ccc(S(=O)(=O)NCC(c2ccco2)S(=O)(=O)c2cccs2)cc1 (configuration not stated) | / | 1.8 | / | 3.9 | / | / | /
O=C1Cc2cc(S(=O)(=O)Nc3cccc([N+](=O)[O-])c3)cc3c2N1CCC3 | -5.3 | 0.2 | 5.5 | 13.3 | -13.3 | / | /
Cc1cc(C(=O)OCC(=O)Nc2cc(S(=O)(=O)N(C)C)ccc2Cl)c2ccccc2n1 | -0.7 | -0.3 | 9.6 | -14.0 | -5.9 | / | /
